# Among all 5,500 compounds or so, about 2,000 (36%) were called active. Roughly 18% stayed inconclusive and do not appear here. Some of the results follow. Values without a mark were called inactive. Rule as the data show it: active = normalized growth mostly below about 0.91 (no sharp cut-off); inconclusive = no clear call, values can overlap the other calls; inactive = mostly above about 0.92.
# Assay: chemical genetic growth profiling, strain panel (AID 1159580);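 also: tested at 20 µM; growth read once vehicle control cultures reached saturation at 30 °C; 1 = growth at the plate median or of vehicle wells; lower values mean less growth of the strain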
# Conditions: growth OD
smiles,measurement,setting,value
NC[C@H](O)c1ccc(O)c(O)c1,normalized growth,"S. cerevisiae deletion strains, locus YJR066W, strain TOR1, stronger effect = lower value",0.934
same,normalized growth,"S. cerevisiae deletion strains, locus YJR075W, strain HOC1, stronger effect = lower value",1.02
same,normalized growth,"S. cerevisiae deletion strains, locus YKL009W, strain mrt4, stronger effect = lower value",1
same,normalized growth,"S. cerevisiae deletion strains, locus YKL068W, stronger effect = lower value",1.01
same,normalized growth,"S. cerevisiae deletion strains, locus YKL085W, strain MDH1 (second series), stronger effect = lower value",1.01
same,normalized growth,"S. cerevisiae deletion strains, locus YKL085W, strain MDH1, stronger effect = lower value",1.01
same,normalized growth,"S. cerevisiae deletion strains, locus YKL160W, strain elf1, stronger effect = lower value",1.02
same,normalized growth,"S. cerevisiae deletion strains, locus YKL190W, strain CNB1, stronger effect = lower value",1.01
same,normalized growth,"S. cerevisiae deletion strains, locus YKR001C, strain vps1, stronger effect = lower value",0.999
same,normalized growth,"S. cerevisiae deletion strains, locus YKR026C, strain gcn3, stronger effect = lower value",1
same,normalized growth,"S. cerevisiae deletion strains, locus YKR091W, strain srl3, stronger effect = lower value",1.01
same,normalized growth,"S. cerevisiae deletion strains, locus YLL001W, strain dnm1, stronger effect = lower value",1.02
same,normalized growth,"S. cerevisiae deletion strains, locus YLL026W, stronger effect = lower value",1.02
same,normalized growth,"S. cerevisiae deletion strains, locus YLL041C, strain sdh2, stronger effect = lower value",1
same,normalized growth,"S. cerevisiae deletion strains, locus YLR027C, strain aat2, stronger effect = lower value",1.01
same,normalized growth,"S. cerevisiae deletion strains, locus YLR039C, strain RIC1, stronger effect = lower value",1
same,normalized growth,"S. cerevisiae deletion strains, locus YLR058C, strain SHM2, stronger effect = lower value",1.01
same,normalized growth,"S. cerevisiae deletion strains, locus YLR102C, strain apc9, stronger effect = lower value",1.02
same,normalized growth,"S. cerevisiae deletion strains, locus YLR113W, strain HOG1, stronger effect = lower value",0.97
same,normalized growth,"S. cerevisiae deletion strains, locus YLR221C, strain rsa3, stronger effect = lower value",1.01
same,normalized growth,"S. cerevisiae deletion strains, locus YLR258W, strain gsy2, stronger effect = lower value",1.01
same,normalized growth,"S. cerevisiae deletion strains, locus YLR262C, strain YPT6 (second series), stronger effect = lower value",1.02
same,normalized growth,"S. cerevisiae deletion strains, locus YLR262C, strain YPT6, stronger effect = lower value",1.04
same,normalized growth,"S. cerevisiae deletion strains, locus YLR268W, strain sec22, stronger effect = lower value",1.04
same,normalized growth,"S. cerevisiae deletion strains, locus YLR320W, strain mms22, stronger effect = lower value",1.04
same,normalized growth,"S. cerevisiae deletion strains, locus YLR330W, strain CHS5, stronger effect = lower value",1.01
same,normalized growth,"S. cerevisiae deletion strains, locus YLR342W, strain FKS1 (second series), stronger effect = lower value",1.01
same,normalized growth,"S. cerevisiae deletion strains, locus YLR342W, strain FKS1, stronger effect = lower value",1.01
same,normalized growth,"S. cerevisiae deletion strains, locus YLR357W, strain rsc2, stronger effect = lower value",0.938
same,normalized growth,"S. cerevisiae deletion strains, locus YLR370C, strain arc18, stronger effect = lower value",1.01
same,normalized growth,"S. cerevisiae deletion strains, locus YLR371W, strain rom2, stronger effect = lower value",1.03
same,normalized growth,"S. cerevisiae deletion strains, locus YLR384C, strain iki3, stronger effect = lower value",1
same,normalized growth,"S. cerevisiae deletion strains, locus YLR418C, strain cdc73, stronger effect = lower value",1
same,normalized growth,"S. cerevisiae deletion strains, locus YML016C, strain PPZ1, stronger effect = lower value",1
same,normalized growth,"S. cerevisiae deletion strains, locus YML032C, strain rad52, stronger effect = lower value",1.02
same,normalized growth,"S. cerevisiae deletion strains, locus YML120C, strain ndi1, stronger effect = lower value",1
same,normalized growth,"S. cerevisiae deletion strains, locus YML124C, strain tub3, stronger effect = lower value",1.01
same,normalized growth,"S. cerevisiae deletion strains, locus YMR058W, strain fet3, stronger effect = lower value",0.841 (active)
same,normalized growth,"S. cerevisiae deletion strains, locus YMR078C, strain ctf18, stronger effect = lower value",1.02
same,normalized growth,"S. cerevisiae deletion strains, locus YMR125W, strain sto1, stronger effect = lower value",0.952
same,normalized growth,"S. cerevisiae deletion strains, locus YMR129W, stronger effect = lower value",0.993
same,normalized growth,"S. cerevisiae deletion strains, locus YMR205C, strain PFK2, stronger effect = lower value",1.06
same,normalized growth,"S. cerevisiae deletion strains, locus YMR223W, strain ubp8, stronger effect = lower value",0.99
same,normalized growth,"S. cerevisiae deletion strains, locus YMR231W, strain pep5, stronger effect = lower value",0.995
same,normalized growth,"S. cerevisiae deletion strains, locus YMR263W, strain SAP30, stronger effect = lower value",1.01
same,normalized growth,"S. cerevisiae deletion strains, locus YMR307W, strain GAS1, stronger effect = lower value",0.979
same,normalized growth,"S. cerevisiae deletion strains, locus YNL067W, strain RPL9B, stronger effect = lower value",1.01
same,normalized growth,"S. cerevisiae deletion strains, locus YNL071W, strain lat1, stronger effect = lower value",0.997
same,normalized growth,"S. cerevisiae deletion strains, locus YNL183C, strain NPR1, stronger effect = lower value",0.948
same,normalized growth,"S. cerevisiae deletion strains, locus YNL209W, strain ssb2, stronger effect = lower value",0.999
same,normalized growth,"S. cerevisiae deletion strains, locus YNL233W, strain BNI4, stronger effect = lower value",1.01
same,normalized growth,"S. cerevisiae deletion strains, locus YNL248C, strain rpa49, stronger effect = lower value",0.978
same,normalized growth,"S. cerevisiae deletion strains, locus YNL250W, strain rad50, stronger effect = lower value",1.01
same,normalized growth,"S. cerevisiae deletion strains, locus YNL271C, strain bni1, stronger effect = lower value",1.01
same,normalized growth,"S. cerevisiae deletion strains, locus YNL298W, strain CLA4, stronger effect = lower value",1
same,normalized growth,"S. cerevisiae deletion strains, locus YNL307C, strain MCK1, stronger effect = lower value",1.02
same,normalized growth,"S. cerevisiae deletion strains, locus YNL322C, strain KRE1 (second series), stronger effect = lower value",1.01
same,normalized growth,"S. cerevisiae deletion strains, locus YNR049C, strain mso1, stronger effect = lower value",1.01
same,normalized growth,"S. cerevisiae deletion strains, locus YNR052C, strain pop2, stronger effect = lower value",1.01
same,normalized growth,"S. cerevisiae deletion strains, locus YOL006C, strain TOP1, stronger effect = lower value",0.941
same,normalized growth,"S. cerevisiae deletion strains, locus YOL012C, strain htz1",1.04
same,normalized growth,"S. cerevisiae deletion strains, locus YOL147C, strain pex11, stronger effect = lower value",1.01
same,normalized growth,"S. cerevisiae deletion strains, locus YOR001W, strain rrp6, stronger effect = lower value",0.969
same,normalized growth,"S. cerevisiae deletion strains, locus YOR061W, strain CKA2, stronger effect = lower value",1.01
same,normalized growth,"S. cerevisiae deletion strains, locus YOR069W, strain VPS5, stronger effect = lower value",1.01
same,normalized growth,"S. cerevisiae deletion strains, locus YOR070C, strain gyp1, stronger effect = lower value",1
same,normalized growth,"S. cerevisiae deletion strains, locus YOR080W, strain dia2, stronger effect = lower value",1.01
same,normalized growth,"S. cerevisiae deletion strains, locus YOR083W, strain WHI5, stronger effect = lower value",1.05
same,normalized growth,"S. cerevisiae deletion strains, locus YOR106W, strain vam3, stronger effect = lower value",1.04
same,normalized growth,"S. cerevisiae deletion strains, locus YOR136W, strain idh2, stronger effect = lower value",1.02
same,normalized growth,"S. cerevisiae deletion strains, locus YOR144C, strain elg1, stronger effect = lower value",1.01
same,normalized growth,"S. cerevisiae deletion strains, locus YOR184W, strain ser1, stronger effect = lower value",1.06
same,normalized growth,"S. cerevisiae deletion strains, locus YOR231W, strain MKK1, stronger effect = lower value",1
same,normalized growth,"S. cerevisiae deletion strains, locus YOR265W, strain rbl2, stronger effect = lower value",1.01
same,normalized growth,"S. cerevisiae deletion strains, locus YOR270C, strain vph1, stronger effect = lower value",0.944
same,normalized growth,"S. cerevisiae deletion strains, locus YOR290C, strain snf2, stronger effect = lower value",1.01
same,normalized growth,"S. cerevisiae deletion strains, locus YOR316C, strain cot1, stronger effect = lower value",1.01
same,normalized growth,"S. cerevisiae deletion strains, locus YPL051W, strain arl3, stronger effect = lower value",0.99
same,normalized growth,"S. cerevisiae deletion strains, locus YPL078C, strain atp4, stronger effect = lower value",1.01
same,normalized growth,"S. cerevisiae deletion strains, locus YPL106C, strain sse1, stronger effect = lower value",1
same,normalized growth,"S. cerevisiae deletion strains, locus YPL240C, strain hsp82, stronger effect = lower value",0.994
same,normalized growth,"S. cerevisiae deletion strains, locus YPL241C, strain CIN2, stronger effect = lower value",1.01
same,normalized growth,"S. cerevisiae deletion strains, locus YPL256C, strain CLN2, stronger effect = lower value",0.961
same,normalized growth,"S. cerevisiae deletion strains, locus YPR119W, strain clb2, stronger effect = lower value",1.02
same,normalized growth,"S. cerevisiae deletion strains, locus YPR141C, strain kar3, stronger effect = lower value",1.01
same,normalized growth,"S. cerevisiae deletion strains, locus YPR163C, strain tif3, stronger effect = lower value",1.01
same,normalized growth,"S. cerevisiae deletion strains, locus YPR167C, strain met16, stronger effect = lower value",1.02
same,normalized growth,"S. cerevisiae deletion strains, strain wtn01, stronger effect = lower value",1.02
same,normalized growth,"S. cerevisiae strains, strain wild type, stronger effect = lower value",1.01
